# bovine MsrA act: bovine MsrA enzyme activators, primary screen, biochemical, absorbance, HTS; purified bovine MsrA, absorbance read-out; Methionine sulfoxide reductase A (Bos taurus); AID 602163, 2012; 360,000 tested, 0.3% active; activation, % at 10.6 µM; in the data active = activation above about 7.5%;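 note: 0% = vehicle and 100% = reference activator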
# Pemphigus Ab inh: inhibitors of pemphigus antibody binding to DSG3, primary screen, biochemical, bead-based, flow cytometry, scFv-GFP | DSG3-coupled beads, scFv-anti-DSG3-GFP binding; stronger effect = lower value | Desmoglein-3 (Homo sapiens), P32926 | binding (percent of control), % at 10 µM | 310,000 tested, 0.48% active;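 active = binding more than 3 SD below its plate's average and above zero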;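 note: hits lower antibody fragment binding to DSG3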
# rCAG binder: binders of r(CAG) RNA repeats, primary screen, biochemical, fluorescence | r(CAG) RNA repeat, TO-PRO-1 dye displacement fluorescence | inhibition, % at 3 µM | 370,000 tested, 1.3% active | AID 651821, 2012;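 active = inhibition above the plate cutoff, the mean of all test compounds on that plate plus 3 SD, cut at about 35% in these data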;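 note: 0% = DMSO alone and 100% = 100 µM mitoxantrone as full dye displacement; higher means more dye released from RNA so lower well fluorescence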
# MsrA inhibitor: bovine MsrA enzyme inhibitors, primary screen, biochemical, absorbance, HTS; Methionine sulfoxide reductase A (Bos taurus); purified bovine MsrA, absorbance read-out; inhibition, % at 15.5 µM; 360,000 tested, 0.75% active; in the data active = inhibition above about 4.5%;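 note: 0% = vehicle wells with enzyme and 100% = reference inhibitor wells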
# DAGLB inhibitor: DAGLB lipase inhibitors, primary screen, biochemical, fluorescence, HTS | Diacylglycerol lipase-beta (Homo sapiens), Q8NCG7 | HEK293T DAGLB membrane lysate, EnzChek fluorogenic substrate | inhibition, % at 5.17 µM | 340,000 tested, 0.059% active; in the data active = inhibition above about 34%;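 note: 0% = enzyme with vehicle and 100% = wells lacking enzyme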
# Target sequence (Q8NCG7 whole entry, looked up): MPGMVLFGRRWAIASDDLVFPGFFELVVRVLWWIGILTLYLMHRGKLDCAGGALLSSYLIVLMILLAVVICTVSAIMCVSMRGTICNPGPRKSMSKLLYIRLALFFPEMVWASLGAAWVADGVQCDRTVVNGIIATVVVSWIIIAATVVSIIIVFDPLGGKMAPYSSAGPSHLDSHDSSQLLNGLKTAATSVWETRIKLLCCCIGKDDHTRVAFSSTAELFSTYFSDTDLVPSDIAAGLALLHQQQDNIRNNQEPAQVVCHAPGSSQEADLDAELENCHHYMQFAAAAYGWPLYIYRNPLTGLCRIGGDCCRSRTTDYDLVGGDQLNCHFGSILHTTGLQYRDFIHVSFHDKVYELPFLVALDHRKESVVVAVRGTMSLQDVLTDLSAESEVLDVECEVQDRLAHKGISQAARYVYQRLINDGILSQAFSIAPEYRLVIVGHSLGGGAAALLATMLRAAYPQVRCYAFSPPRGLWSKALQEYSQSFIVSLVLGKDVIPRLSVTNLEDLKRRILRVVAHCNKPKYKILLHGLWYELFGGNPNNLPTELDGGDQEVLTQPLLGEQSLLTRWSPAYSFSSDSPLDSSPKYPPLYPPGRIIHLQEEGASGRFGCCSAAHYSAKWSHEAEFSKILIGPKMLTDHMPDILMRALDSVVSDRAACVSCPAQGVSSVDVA
# NadD inh: inhibitors of S. aureus NadD, primary screen, biochemical, colorimetric, uHTS; Nicotinate-nucleotide adenylyltransferase NadD (Staphylococcus aureus N315); purified NadD enzyme, colorimetric absorbance read-out; inhibition, % at 20 µM; 360,000 tested, 0.78% active; in the data active = inhibition above about 26%
# * = called active by the depositor; · = no result given. An excerpt weighted towards active compounds, which were near 3.2% of everything screened.
SMILES,bovine MsrA act,Pemphigus Ab inh,rCAG binder,MsrA inhibitor,DAGLB inhibitor,NadD inh
Cn1nc(CC(=O)N2CCN(c3ccccc3)CC2)c2ccccc2c1=O,7,108,1,0,1,6
COc1ccc(N2CC(C(=O)Nc3ccc(S(=O)(=O)N4CCCC4)cc3)CC2=O)cc1 (stereo not drawn),-7,31*,5,-1,-4,-3
Cc1ccc(S(=O)(=O)N2C(c3ccc(Cl)c(Cl)c3)CC=C(C(=O)O)C2c2cccc(Cl)c2)cc1 (stereo not drawn),·,·,12,1,·,·
COc1ccc(C=C2OC(=O)C(C(C)=O)=C2O)cc1,-11,107,34,9.1*,1,-3
CC(Nc1cccc2ccccc12)C(=O)N/N=C/c1ccc([N+](=O)[O-])cc1 (stereo not drawn),-5,99,19,2,-1,14
COc1ccc(C(=O)Nc2nnc(CC(=O)N/N=C/c3ccc(O)cc3O)s2)cc1,-8,104,7,1,-28,34*
O=C(CSc1nccn1-c1ncc(C(F)(F)F)cc1Cl)c1ccc(Br)cc1,-1,81,·,·,-2,2
COC(=O)COc1cccc2c(=O)n(CC(=O)Nc3ccc4c(c3)OCCO4)ccc12,-10,51*,1,-1,-3,0
CCc1ccc(/C=N/NC(=O)c2cc(-c3ccccc3OC)nc3ccccc23)s1,-2,·,16,2,-3,28
CCOc1ccc(NC(=O)CSc2nc3ccsc3c(=O)n2CCCCCC(=O)O)cc1,-2,98,17,1,0,5
CC(C)(C)c1ccc(C2C(C#N)=C(N)Oc3n[nH]c(-c4cccnc4)c32)cc1 (stereo not drawn),-2,15*,3,-1,4,6
COc1ccc2c(c1)c(=O)oc1cc(OCC(=O)N3CCc4ccccc4C3)ccc12,-2,92,20,-2,-2,33*
CCc1cc2c(nc1CC)CCCN2S(=O)(=O)c1ccc(C#N)cc1,·,·,2,0,·,·
Nn1cnc2c(ncn2C2OC(CO)C(O)C2O)c1=O (stereo not drawn),-2,·,0,1,·,-3
CN(Cc1ccccc1)C(=O)c1ccc2nc([C@@H]3O[C@H](CO)[C@H](O)[C@H](O)[C@H]3O)[nH]c2c1,-8,·,2,1,·,2
O=C(N/C(=C\c1ccc([N+](=O)[O-])cc1)C(=O)N1CCOCC1)c1ccccc1,-7,99,-6,4.6*,-3,-4
COC(=O)/C=C1\S/C(=N/NC(=O)c2ccccc2)NC1=O,0,109,3,4,-1,4
O=C(C1CC(=O)N(c2ccc(F)c(Cl)c2)C1)N1CCOCC1 (stereo not drawn),-2,97,2,0,3,-1
CN(C(=O)CCOc1ccccc1)c1c(N)n(Cc2ccccc2)c(=O)[nH]c1=O,0,63*,3,0,4,5
O=C(Nc1cccc(NC(=O)c2ccc([N+](=O)[O-])o2)c1)c1ccco1,-5,53*,1,2,0,2
COCCCNC(=O)C[C@H]1C[C@@]2(C(=O)OC)C(=C[C@H](C(C)C)O[C@@H]2C2CC2)N(Cc2ccco2)C1=O,·,·,-3,·,·,·
CCN(CC)c1ccc(/C=N/n2c(=S)[nH]nc(C)c2=O)cc1,3,102,4,4.7*,-2,1
Cc1nc(NC(=O)/C=C/c2ccccc2)sc1C(=O)Nc1ccccc1Cl,3,78*,2,1,2,15
O=C(CNc1cccc2ccccc12)N/N=C/C=C/c1ccco1,-5,98,11,4.6*,6,24
CCOC(=O)[C@]12CCCC=C1N(Cc1ccc(OC)cc1)C(=O)[C@@H]2CC(=O)N1CCCC1,·,·,1,·,·,·
COC(=O)[C@]12C[C@H](CC(=O)NCCCN3CCCC3=O)C(=O)N(CCc3ccc(OC)c(OC)c3)C1=C[C@H](C1CCCC1)O[C@@H]2C,·,·,-1,·,·,·
CCCc1nnc2n1N=C(c1ccc(C)cc1)CS2,-4,98,-5,0,-3,0
COc1ccc2cc(-c3cc(C(=O)OCC(=O)NC4CCS(=O)(=O)C4)c4ccccc4n3)ccc2c1 (stereo not drawn),-4,4.6*,7,1,-2,2
